Results taken from ChEMBL document CHEMBL1961873, “Compounds: GSK PKIS; Assays: Nanosyn kinase panel” (2012).

Key:
[1] = tested on: Proto-oncogene tyrosine-protein kinase receptor Ret (Homo sapiens), P07949 [Y791F]; conditions: at 1 µM
[2] = target: Macrophage-stimulating protein receptor (Homo sapiens) (UniProt Q04912); conditions: at 0.1 µM
[3] = target: Macrophage-stimulating protein receptor (Homo sapiens) (UniProt Q04912); conditions: at 1 µM
[4] = target: Proto-oncogene tyrosine-protein kinase ROS (Homo sapiens) (UniProt P08922); conditions: at 0.1 µM
[5] = target: Proto-oncogene tyrosine-protein kinase ROS (Homo sapiens) (UniProt P08922); conditions: at 1 µM
[6] = target: Proto-oncogene tyrosine-protein kinase Src (Homo sapiens) (UniProt P12931); conditions: at 0.1 µM
Sequence of Proto-oncogene tyrosine-protein kinase Src (Homo sapiens) (P12931 2-536 limits assumed): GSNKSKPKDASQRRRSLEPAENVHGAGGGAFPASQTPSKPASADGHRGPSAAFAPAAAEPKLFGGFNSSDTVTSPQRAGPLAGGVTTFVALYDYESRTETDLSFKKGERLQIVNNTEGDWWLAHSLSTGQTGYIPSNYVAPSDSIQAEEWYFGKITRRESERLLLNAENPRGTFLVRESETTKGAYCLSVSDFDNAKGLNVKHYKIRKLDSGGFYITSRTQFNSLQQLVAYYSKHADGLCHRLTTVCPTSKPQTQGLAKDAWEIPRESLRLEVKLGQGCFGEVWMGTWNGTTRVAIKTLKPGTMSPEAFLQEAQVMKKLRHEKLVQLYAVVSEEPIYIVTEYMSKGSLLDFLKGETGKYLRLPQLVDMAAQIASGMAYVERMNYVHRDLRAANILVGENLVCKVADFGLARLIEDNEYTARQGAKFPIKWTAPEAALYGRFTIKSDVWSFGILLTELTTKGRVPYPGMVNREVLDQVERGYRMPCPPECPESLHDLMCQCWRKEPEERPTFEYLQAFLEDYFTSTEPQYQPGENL

[7] = target: Proto-oncogene tyrosine-protein kinase Src (Homo sapiens) (UniProt P12931); conditions: at 1 µM
[8] = target: Tyrosine-protein kinase Srms (Homo sapiens) (UniProt Q9H3Y6); conditions: at 0.1 µM
Sequence of Tyrosine-protein kinase Srms (Homo sapiens) (Q9H3Y6 whole entry): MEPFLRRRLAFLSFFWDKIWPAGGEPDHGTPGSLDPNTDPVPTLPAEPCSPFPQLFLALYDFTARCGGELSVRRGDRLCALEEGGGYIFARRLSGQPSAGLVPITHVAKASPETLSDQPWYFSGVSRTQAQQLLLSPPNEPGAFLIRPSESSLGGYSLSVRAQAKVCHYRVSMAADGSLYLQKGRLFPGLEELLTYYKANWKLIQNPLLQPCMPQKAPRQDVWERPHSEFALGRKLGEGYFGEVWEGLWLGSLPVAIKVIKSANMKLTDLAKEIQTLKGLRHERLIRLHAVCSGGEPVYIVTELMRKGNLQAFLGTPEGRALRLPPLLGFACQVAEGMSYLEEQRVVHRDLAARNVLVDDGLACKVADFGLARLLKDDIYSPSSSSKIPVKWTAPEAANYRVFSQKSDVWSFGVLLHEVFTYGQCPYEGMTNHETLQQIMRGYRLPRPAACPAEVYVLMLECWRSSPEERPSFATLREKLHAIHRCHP

[9] = target: Tyrosine-protein kinase Srms (Homo sapiens) (UniProt Q9H3Y6); conditions: at 1 µM
[10] = target: Tyrosine-protein kinase SYK (Homo sapiens) (UniProt P43405); conditions: at 0.1 µM
[11] = target: Tyrosine-protein kinase SYK (Homo sapiens) (UniProt P43405); conditions: at 1 µM
[12] = target: T1, Tyrosine-protein kinase Tec (Homo sapiens) (UniProt P42680); conditions: at 0.1 µM
T1 sequence (whole entry): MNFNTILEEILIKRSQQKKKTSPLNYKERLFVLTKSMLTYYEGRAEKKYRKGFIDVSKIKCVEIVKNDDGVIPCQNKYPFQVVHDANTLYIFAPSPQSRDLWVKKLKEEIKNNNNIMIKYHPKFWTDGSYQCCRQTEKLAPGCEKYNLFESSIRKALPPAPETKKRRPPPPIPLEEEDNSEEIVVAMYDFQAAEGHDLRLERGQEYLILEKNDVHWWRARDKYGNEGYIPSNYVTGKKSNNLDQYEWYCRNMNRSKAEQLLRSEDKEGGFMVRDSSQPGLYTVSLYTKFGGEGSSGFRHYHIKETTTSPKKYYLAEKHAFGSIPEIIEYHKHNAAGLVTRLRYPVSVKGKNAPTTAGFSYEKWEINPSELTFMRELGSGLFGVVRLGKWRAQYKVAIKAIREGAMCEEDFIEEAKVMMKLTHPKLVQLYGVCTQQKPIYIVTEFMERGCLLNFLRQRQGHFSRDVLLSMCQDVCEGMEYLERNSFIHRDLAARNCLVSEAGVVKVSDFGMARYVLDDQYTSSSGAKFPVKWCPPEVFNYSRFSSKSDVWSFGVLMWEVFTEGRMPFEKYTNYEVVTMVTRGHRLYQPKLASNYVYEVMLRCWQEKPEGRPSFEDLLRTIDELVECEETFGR

[13] = target: T1, Tyrosine-protein kinase Tec (Homo sapiens); conditions: at 1 µM
[14] = target: Angiopoietin-1 receptor (Homo sapiens) (UniProt Q02763); conditions: at 0.1 µM
Sequence of Angiopoietin-1 receptor (Homo sapiens) (Q02763 whole entry): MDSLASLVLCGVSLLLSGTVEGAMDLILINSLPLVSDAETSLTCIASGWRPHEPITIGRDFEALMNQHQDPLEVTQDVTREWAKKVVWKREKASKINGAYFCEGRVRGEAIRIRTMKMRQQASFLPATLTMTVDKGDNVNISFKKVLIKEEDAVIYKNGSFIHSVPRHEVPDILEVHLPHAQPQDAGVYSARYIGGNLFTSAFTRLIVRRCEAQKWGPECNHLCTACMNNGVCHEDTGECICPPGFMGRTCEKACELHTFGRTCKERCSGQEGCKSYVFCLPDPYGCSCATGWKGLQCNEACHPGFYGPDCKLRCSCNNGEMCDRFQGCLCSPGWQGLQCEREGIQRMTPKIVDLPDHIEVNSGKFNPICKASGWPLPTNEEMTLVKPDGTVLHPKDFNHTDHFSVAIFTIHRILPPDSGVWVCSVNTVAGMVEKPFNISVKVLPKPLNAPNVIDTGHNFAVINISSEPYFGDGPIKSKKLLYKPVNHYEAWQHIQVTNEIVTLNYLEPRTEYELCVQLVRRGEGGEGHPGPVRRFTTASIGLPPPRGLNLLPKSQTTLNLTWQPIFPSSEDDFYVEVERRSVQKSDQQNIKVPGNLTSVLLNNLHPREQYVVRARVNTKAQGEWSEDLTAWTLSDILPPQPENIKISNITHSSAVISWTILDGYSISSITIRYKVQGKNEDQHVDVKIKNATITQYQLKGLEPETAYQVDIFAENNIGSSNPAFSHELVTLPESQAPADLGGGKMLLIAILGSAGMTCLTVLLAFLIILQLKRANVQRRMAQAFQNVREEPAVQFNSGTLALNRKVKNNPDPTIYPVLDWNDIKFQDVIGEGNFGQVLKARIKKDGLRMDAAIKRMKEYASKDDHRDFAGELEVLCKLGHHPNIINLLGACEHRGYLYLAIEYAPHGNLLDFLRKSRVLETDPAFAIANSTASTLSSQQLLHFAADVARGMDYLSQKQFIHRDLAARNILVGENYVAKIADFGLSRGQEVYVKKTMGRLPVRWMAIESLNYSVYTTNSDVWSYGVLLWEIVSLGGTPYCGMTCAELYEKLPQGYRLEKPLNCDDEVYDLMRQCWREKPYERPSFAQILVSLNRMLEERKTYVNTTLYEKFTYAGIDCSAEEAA

[15] = target: Angiopoietin-1 receptor (Homo sapiens) (UniProt Q02763); conditions: at 1 µM
[16] = target: T2, Non-receptor tyrosine-protein kinase TNK1 (Homo sapiens) (UniProt Q13470); conditions: at 0.1 µM
T2 sequence (whole entry): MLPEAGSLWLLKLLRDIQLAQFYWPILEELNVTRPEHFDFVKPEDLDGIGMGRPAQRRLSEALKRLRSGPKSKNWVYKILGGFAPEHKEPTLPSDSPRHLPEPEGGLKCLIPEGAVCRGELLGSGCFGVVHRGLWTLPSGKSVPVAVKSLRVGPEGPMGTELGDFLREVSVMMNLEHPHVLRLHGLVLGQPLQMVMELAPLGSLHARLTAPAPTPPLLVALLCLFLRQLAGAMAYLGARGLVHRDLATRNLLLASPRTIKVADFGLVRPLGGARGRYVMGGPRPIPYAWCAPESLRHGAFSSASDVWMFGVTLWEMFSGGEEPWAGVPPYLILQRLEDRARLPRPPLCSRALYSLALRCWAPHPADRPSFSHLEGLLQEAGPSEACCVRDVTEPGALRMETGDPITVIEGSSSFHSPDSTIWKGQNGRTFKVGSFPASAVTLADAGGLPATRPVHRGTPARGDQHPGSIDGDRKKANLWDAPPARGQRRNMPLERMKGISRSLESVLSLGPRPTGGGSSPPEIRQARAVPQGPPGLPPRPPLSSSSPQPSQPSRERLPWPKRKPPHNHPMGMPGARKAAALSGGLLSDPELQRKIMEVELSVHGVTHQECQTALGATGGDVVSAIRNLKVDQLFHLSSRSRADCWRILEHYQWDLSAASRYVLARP

[17] = target: T2, Non-receptor tyrosine-protein kinase TNK1 (Homo sapiens); conditions: at 1 µM
[18] = target: Activated CDC42 kinase 1 (Homo sapiens) (UniProt Q07912); conditions: at 0.1 µM
Sequence of Activated CDC42 kinase 1 (Homo sapiens) (Q07912 whole entry, looked up): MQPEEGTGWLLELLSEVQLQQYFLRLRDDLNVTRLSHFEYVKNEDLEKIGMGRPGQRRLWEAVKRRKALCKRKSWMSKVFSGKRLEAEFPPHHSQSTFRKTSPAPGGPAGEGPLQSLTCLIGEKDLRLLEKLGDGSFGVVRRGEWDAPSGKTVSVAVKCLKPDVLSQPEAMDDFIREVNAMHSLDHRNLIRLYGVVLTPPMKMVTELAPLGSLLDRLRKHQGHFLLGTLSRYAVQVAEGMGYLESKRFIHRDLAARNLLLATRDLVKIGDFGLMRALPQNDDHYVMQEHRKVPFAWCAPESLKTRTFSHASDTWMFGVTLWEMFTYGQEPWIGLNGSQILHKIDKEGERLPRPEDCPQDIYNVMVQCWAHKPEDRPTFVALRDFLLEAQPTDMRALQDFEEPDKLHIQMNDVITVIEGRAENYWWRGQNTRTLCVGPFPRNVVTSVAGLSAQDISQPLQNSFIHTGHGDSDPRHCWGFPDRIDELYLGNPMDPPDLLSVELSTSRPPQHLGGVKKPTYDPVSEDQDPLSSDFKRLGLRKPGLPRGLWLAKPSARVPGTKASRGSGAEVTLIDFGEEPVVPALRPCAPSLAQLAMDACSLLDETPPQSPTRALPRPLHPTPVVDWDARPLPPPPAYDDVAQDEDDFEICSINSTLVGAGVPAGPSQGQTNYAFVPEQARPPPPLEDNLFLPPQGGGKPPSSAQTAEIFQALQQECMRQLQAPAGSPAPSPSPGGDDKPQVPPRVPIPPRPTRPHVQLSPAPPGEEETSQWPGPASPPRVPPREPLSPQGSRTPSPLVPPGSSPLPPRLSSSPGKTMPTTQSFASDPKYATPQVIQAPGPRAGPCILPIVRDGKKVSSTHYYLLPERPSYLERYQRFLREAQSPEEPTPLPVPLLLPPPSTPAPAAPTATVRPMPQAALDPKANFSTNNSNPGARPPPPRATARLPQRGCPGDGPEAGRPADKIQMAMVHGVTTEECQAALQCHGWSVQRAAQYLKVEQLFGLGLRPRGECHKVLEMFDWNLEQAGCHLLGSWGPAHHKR

[19] = target: Activated CDC42 kinase 1 (Homo sapiens) (UniProt Q07912); conditions: at 1 µM
[20] = target: High affinity nerve growth factor receptor (Homo sapiens) (UniProt P04629); conditions: at 0.1 µM;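 further: each value is a mean of replicate percent inhibition readings against TRKA kinase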
Sequence of High affinity nerve growth factor receptor (Homo sapiens) (P04629 33-796 limits assumed): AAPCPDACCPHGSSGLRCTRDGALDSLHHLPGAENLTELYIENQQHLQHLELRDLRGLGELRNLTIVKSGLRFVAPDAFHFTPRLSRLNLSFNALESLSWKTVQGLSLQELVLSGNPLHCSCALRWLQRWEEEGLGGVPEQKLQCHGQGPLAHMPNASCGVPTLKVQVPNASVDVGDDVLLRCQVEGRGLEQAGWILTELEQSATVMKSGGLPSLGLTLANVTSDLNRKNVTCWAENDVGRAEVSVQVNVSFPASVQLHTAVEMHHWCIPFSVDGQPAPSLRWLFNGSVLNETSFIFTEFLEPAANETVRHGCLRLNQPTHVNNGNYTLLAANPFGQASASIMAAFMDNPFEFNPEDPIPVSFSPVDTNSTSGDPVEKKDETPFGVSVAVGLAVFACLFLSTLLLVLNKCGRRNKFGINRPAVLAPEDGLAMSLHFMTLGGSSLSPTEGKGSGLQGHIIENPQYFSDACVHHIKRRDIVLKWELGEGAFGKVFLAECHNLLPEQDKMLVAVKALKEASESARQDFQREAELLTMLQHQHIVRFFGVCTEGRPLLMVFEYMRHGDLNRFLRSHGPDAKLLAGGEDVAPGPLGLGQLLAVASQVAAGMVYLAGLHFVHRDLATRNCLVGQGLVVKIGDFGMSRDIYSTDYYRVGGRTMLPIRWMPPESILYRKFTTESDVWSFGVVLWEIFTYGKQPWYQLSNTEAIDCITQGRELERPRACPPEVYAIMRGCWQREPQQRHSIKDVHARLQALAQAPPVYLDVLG

Sequence of Proto-oncogene tyrosine-protein kinase receptor Ret (Homo sapiens), P07949 [Y791F] (P07949 whole entry Y791F): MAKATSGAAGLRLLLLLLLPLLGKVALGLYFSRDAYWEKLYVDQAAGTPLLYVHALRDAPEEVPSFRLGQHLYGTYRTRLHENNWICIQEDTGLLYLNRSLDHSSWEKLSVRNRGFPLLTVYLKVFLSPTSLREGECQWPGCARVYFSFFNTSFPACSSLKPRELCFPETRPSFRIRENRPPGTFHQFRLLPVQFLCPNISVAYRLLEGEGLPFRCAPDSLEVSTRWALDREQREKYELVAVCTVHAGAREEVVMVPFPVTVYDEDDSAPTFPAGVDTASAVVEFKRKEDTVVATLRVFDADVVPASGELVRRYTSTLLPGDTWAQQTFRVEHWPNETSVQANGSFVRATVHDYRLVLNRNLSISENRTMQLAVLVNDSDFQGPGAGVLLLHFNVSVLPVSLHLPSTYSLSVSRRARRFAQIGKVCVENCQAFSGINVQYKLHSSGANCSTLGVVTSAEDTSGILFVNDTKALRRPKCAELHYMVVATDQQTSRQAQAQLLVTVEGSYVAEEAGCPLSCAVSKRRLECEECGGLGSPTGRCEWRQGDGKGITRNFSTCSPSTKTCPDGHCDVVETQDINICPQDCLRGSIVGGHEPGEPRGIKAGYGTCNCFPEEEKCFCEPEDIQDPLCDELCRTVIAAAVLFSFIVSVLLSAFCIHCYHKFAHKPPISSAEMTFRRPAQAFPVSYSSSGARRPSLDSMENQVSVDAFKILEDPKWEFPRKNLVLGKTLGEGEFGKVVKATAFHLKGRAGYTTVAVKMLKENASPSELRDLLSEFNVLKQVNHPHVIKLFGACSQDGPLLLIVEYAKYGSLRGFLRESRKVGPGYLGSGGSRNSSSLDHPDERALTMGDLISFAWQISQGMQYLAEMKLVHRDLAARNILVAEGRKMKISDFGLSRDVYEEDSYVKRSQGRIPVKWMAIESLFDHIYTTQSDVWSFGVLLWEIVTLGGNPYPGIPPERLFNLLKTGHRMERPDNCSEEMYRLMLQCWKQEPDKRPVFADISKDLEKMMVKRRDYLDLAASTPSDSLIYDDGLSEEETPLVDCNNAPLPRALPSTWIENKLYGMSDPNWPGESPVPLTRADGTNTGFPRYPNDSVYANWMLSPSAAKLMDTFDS

SMILES	inhibition [1] [%]	inhibition [2] [%]	inhibition [3] [%]	inhibition [4] [%]	inhibition [5] [%]	inhibition [6] [%]	inhibition [7] [%]	inhibition [8] [%]	inhibition [9] [%]	inhibition [10] [%]	inhibition [11] [%]	inhibition [12] [%]	inhibition [13] [%]	inhibition [14] [%]	inhibition [15] [%]	inhibition [16] [%]	inhibition [17] [%]	inhibition [18] [%]	inhibition [19] [%]	inhibition [20] [%]
COc1cccc(-n2cnc3c(N/N=C/c4ccncc4)ncnc32)c1	32.8	0.89	0.14	-1.03	4.38	12.5	50.4	2.47	6.19	1.9	-1.09	-2.49	5.03	-0.9	9.67	1.98	19.3	0.06	3.07	-1.67
NS(=O)(=O)c1ccc(N/N=C2\C(=O)Nc3ccc(C(=O)NCCCn4ccnc4)cc32)cc1	59.8	-0.93	7.24	9.73	13.2	9.31	27.1	-1.71	1.02	-1.95	-1.66	3.92	10.5	2.3	5.99	6.1	16.5	0.41	3.98	2.34
CCc1nccc2c1nc(-c1nonc1N)n2CC	13.1	-3.47	4.96	3.74	5.33	-0.62	10.1	-1.58	-3.49	-1.01	10.7	1.47	5.82	2.53	5.08	0.71	-5.44	-0.52	-0.83	
COc1ccc2cc(-c3c(-c4ccncc4)nc(-c4ccc(S(C)(=O)=O)cc4C)n3C)ccc2c1	26.6	0.23	-0.19	6.07	8.9	3.38	11.2	1.11	5.61	0.01	0.26	4.38	5.26	75	78.7	4.94	29.3	0.74	3.77	3.75
CN(C)CCOc1ccc(-c2cc(-c3ccc4c(c3)CCC4=NO)c(-c3ccncc3)o2)cc1	9.08	-0.03	22.4	-1.28	0.64	1.1	2.61	3	3.76	0.85	0.74	0.39	1.01	0.77	11.6	2.33	20.8	-1.03	0.17	-1.52
COc1ccc(C2=C(N3CCc4ccccc43)C(=O)NC2=O)cc1	9.39	9.63	6.83	6.01	9.68	-1.55	10.8	7.78	14.7	-4.17	2.15	5.51	6.81	2.29	3.07	4.3	13.9	1.51	2.14	5.01
